Results published in PubChem BioAssay (EPA / NIEHS).
Several values for one entry are separate records, joined by “and”; a condition that tells them apart may be missing. Identical values can stand only once. Activity calls are given as the source filed them. Rule for the calls: active = hit-call score of the fitted dose curve at least 0.9, where 1 is the maximum; inactive = score below 0.9.

Test: BSK_MyoF_SRB: Viability Assessment in the BioMAP Diversity Plus: MyoF Assay (AID 2284267)
Settings: primary human lung fibroblasts
Experimental: BSK_MyoF is a cell-based, multiplexed-readout assay that uses lung fibroblasts, […], with measurements taken at 24 hours after chemical dosing in a microplate: 96-well plate.BSK_MyoF_SRB is an assay component measured in the BSK_MyoF assay. It measures 0.1% sulforhodamine related to cell death using Sulforhodamine staining technology.Data from the assay component BSK_MyoF_SRB was analyzed at the endpoint, BSK_MyoF_SRB, in the positive analysis fitting direction relative to DMSO as the negative control and baseline of activity. Using a type of viability reporter, gain or loss-of-signal activity can be used to understand protein changes. To generalize the intended target to other relatable targets, this assay endpoint is annotated to the 'cell morphology' intended target family, where the subfamily is 'cell conformation'.
The levels of cell surface (or secreted, indicated by the prefix "s") biomarker endpoints were measured by ELISA. Overt cytotoxicity to cells in confluent adherent cultures (all systems other than the BT system) was assessed by measuring total protein levels using sulforhodamine B (SRB) staining in parallel cultures at the time of biomarker measurements, indicated as SRB endpoints. For proliferation assays for adherent cell types, individual cell types are cultured at sub-confluence and relative cell numbers quantified by SRB staining at time points optimized for each system (48 h: 3C and CASM3C systems; 72 h: BT and HDF3CGF systems; 96 h: SAg system). SRB was performed by staining cells with 0.1% SRB after fixation with 10% TCA and reading wells at 560 nm.Viability and proliferation of PBMC (T cells) was quantified by Alamar Blue reduction for the SAg and BT systems. For PBMC viability (referred to as PBMC Cytotoxicity within the assay endpoint names), cells were plated (75,000/well in a 96-well plate) and then chemical samples added for 1 h before addition of activators, SEB and TSST-1 (20 ng/mL final concentration each). Cells were incubated for 90 h. Then, Alamar Blue (20 uL/well) (Invitrogen, Cat DAL1100) was added for 6 h, and the plates were read with a fluorescence microplate reader at 546/580 nm (excitation/emission). For PBMC proliferation, cells were plated and activated as above but incubated for only 16 h prior to addition of Alamar Blue. Plates were read after 6 h.

Structure (SMILES) | outcome | AC50
Cc1cc(-n2nc3ccc(Cl)cc3n2)c(O)c(C(C)(C)C)c1 | inactive | –
CC[N+](CC)(CC(=O)Nc1c(C)cccc1C)Cc1ccccc1 | inactive | –
O=C(C(=O)c1ccccc1)c1ccccc1 | inactive | –
CC(C)CC(=O)CC(C)CC(C)C (stereo not given) | inactive | –
CN(C)c1ccc(C(c2ccccc2)c2ccc(N(C)C)cc2)cc1 | inactive | –
COC(=O)/C=C\C(=O)OC | inactive | –
CCCCCCCCCCCCCCCCCC[N+](C)(C)C | – | 3.6 µM (active)
CCCCCCCCCC/C=C/C1CC(=O)OC1=O (stereo not given) | inactive | –
Sc1nc2ccccc2s1 | inactive | –
OC(C(F)(F)F)(C(F)(F)F)C(O)(C(F)(F)F)C(F)(F)F | – | 36.7 µM (active) and 37.8 µM (active)
CCCCCCCCCCC1CO1 (stereo not given) | – | 35.2 µM (active)
Oc1cccc2ccccc12 | inactive | –
CCCCCCC(O)CCCCCCCCCCC(=O)OC (stereo not given) | inactive | –
CN(C)CCC(c1ccc(Cl)cc1)c1ccccn1 (stereo not given) | inactive | –
Cc1cccnc1 | inactive | –
